Bioassay records deposited in PubChem by National Center for Advancing Translational Sciences (NCATS).
B2AR arrestin: agonists driving beta-arrestin recruitment to human beta2-adrenergic receptor. AID 492947. beta-arrestin recruitment to beta2AR, cell-based reporter. Potency, µM (series often up to 46.1 µM), for inactives: at the top dose activation, most hits filed as activators. P07550. 0.02% of 330,000 active;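 also: potency is read from the fitted curve at half-maximal effect; 0% = DMSO controls and full agonism = EC100 isoproterenol or metaproterenol; nearly all actives have a fitted effect of over 65% in size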
RXFP1 antagonist: RXFP1 (human) relaxin receptor antagonism | HEK293-RXFP1, relaxin-stimulated cAMP HTRF, 30 min; active compounds read low | activity change, negative = inhibition, % at 57.5 µM | 0.59% of 350,000 active | AID 1259400;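 active = activity change of -60% or lower, but not beyond a set lower limit; inconclusive = change between -60% and -40%, or beyond the set limit; inactive = change above -40%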
Target sequence (Q9HBX9 whole entry, looked up): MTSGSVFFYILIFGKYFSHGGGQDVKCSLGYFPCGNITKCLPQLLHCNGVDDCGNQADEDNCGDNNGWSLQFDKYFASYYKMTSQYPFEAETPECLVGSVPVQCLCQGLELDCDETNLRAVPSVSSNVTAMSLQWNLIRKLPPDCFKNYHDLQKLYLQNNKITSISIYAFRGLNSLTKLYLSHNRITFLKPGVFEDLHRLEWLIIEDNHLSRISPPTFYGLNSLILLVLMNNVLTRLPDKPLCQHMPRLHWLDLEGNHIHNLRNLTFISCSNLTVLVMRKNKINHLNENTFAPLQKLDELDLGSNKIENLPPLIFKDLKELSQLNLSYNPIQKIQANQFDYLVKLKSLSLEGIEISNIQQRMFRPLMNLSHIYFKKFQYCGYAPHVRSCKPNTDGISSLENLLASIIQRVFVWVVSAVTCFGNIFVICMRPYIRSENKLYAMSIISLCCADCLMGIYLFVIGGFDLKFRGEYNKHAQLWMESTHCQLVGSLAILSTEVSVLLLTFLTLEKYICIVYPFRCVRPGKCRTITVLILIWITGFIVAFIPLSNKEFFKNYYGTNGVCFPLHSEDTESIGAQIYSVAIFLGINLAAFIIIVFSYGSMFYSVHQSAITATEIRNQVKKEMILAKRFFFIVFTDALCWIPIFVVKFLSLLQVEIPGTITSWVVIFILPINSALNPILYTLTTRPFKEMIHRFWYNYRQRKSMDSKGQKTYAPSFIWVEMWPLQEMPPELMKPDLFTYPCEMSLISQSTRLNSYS
RXFP1 agonist: RXFP1 (human) receptor agonism; Q9HBX9; HEK293T-RXFP1 cAMP TR-FRET, 30 min; response scale: percent of porcine relaxin response, buffer zero; Potency, µM (doses to about 57.5 µM), for the others: at the highest dose activation, hits mostly activators; 0.3% of 370,000 active; AID 2676; also: potency is read from the fitted curve at half-maximal effect; nearly all actives have a fitted effect of over 60% in size
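HEK293T cells stably expressing RXFP1 were pretreated with the PDE4 inhibitor Ro 20174, exposed to compounds for 30 min at 37C, lysed, and cAMP was read by TR-FRET. Data normalized to buffer (basal) and 29 nM porcine relaxin (100%).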
BCR signal inh: chronic active BCR signaling inhibition; ABC-DLBCL IkBa-CBG/CBR reporter, luminescence ratio, 4 h; Potency, µM (titrated, usually from 46.1 µM), for the others: at the highest dose activity change, negative = inhibition, actives largely listed as inhibitors; 0.05% of 340,000 active; AID 493014; active = well fitted inhibition curve with a large enough effect in the signal ratio, with a control signal flat, not every such curve was filed as active; inconclusive = small, poorly fitted or top-dose-only effect, or effect the other way, or a change in a side signal; the % refers to the signal ratio;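 also: potency is read from the fitted curve at half-maximal effect; plate controls were basal doxycycline-induced cells for no effect and cells given 10 µM MG132 for full effect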
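Doxycycline induced both beetle luciferases in TMD8 lymphoma cells; IKK-driven degradation limits the IkappaBalpha-fused green signal, while red luminescence normalises for cell number and nonspecific effects. Compounds tested up to 46 uM, 4 hrs.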
Numbers without * were called inactive; u = inconclusive; x = no result given; ! = not confirmed by another sample. In the library only some 0.59% were active in any assay of this set; here they are far more common. Unless noted, calls follow the shape of the dose curve; as a rule, active = well fitted activation curve with a large enough effect; inconclusive = small, poorly fitted or top-dose-only effect; inactive = flat fitted curve, though single readings scatter. Unless noted, % is scaled to controls: 0 for no effect and ±100 for the full control effect.

SMILES | B2AR arrestin | RXFP1 antagonist | RXFP1 agonist | BCR signal inh
COc1ccccc1Cn1c(C2CC(=O)N(c3ccccc3OC)C2)nc2ccccc21 (stereo not given) | x | x | -4% | x
CCCCN(CC)CCNC(=O)c1cc2c(-c3ccc(Cl)cc3)nn(C)c2s1 | -1% | -104*! | 3% | -2%
CCCC(=O)C1=C(c2ccc(C)cc2)N(C(=O)CCC)n2cnnc2S1 | x | u | 3% | 20µM*
Cc1c(Cl)cccc1NC(=O)CCS(=O)(=O)c1ccc2c(c1)CC(C)N2C(=O)C1CC1 (stereo not given) | x | 0 | 1% | x
CCc1nc2ccccc2n1CC(=O)N1CCN(S(=O)(=O)c2cccc(C(F)(F)F)c2)CC1 | -1% | -11 | 0% | -5%
COc1ccc(-c2cc(C(F)(F)F)nc(SCCC(=O)Nc3ccc(O)cc3)n2)cc1 | x | x | 4% | x
O=C(/C(=C\c1ccccc1)c1nc2ccccc2[nH]1)c1ccc(Cl)cc1 | 0% | -28 | 0% | u
CC1CCCN(C(=O)c2ccc3c(=O)n(C4CCCC4)c(=S)[nH]c3c2)C1 (stereo not given) | 0% | -29 | 1% | u
Cn1nc(-c2ccc(C(=O)NCCO)cc2)c2ccccc2c1=O | 5.6µM* | -2 | 1% | -15%
Cc1cccc2c1-c1sc(C(=O)N3CCN(c4ccccc4)CC3)cc1CO2 | x | -8 | 24% | x
CCOC(=O)c1cccc(NC(=O)CSc2ncc3c(n2)-c2ccc(Cl)cc2N(Cc2ccccc2)S3(=O)=O)c1 | x | x | 32µM* | x
O=C(Nc1ccc(SC(F)F)cc1)c1cc(-c2ccc3c(c2)OCCO3)on1 | x | x | 6% | x
CC1=C(C)/C(=N\OS(=O)(=O)c2ccccc2)C=CC1=O | u | -114* | -3% | u
C=C(C)C(=O)Oc1ccc(N=Nc2ccc(C)cc2)ccc1=O | x | -70* | x | x
COc1ccc2[nH]c3c(=O)n(CCCCC(=O)N4CCCC4)c(=S)[nH]c3c2c1 | 0% | -107* | 3% | u
CCOc1ccc2nc(N3C(=O)CNC3=S)sc2c1 | 4µM* | u | 0% | u
CC(=O)OCC1=C(C(=O)O)N2C(=O)[C@@H](NC(=O)CSc3ccncc3)[C@H]2SC1 | -3% | -92*! | 2% | 2%
CC(=O)Oc1ccccc1C(=O)C=Cc1cccc([N+](=O)[O-])c1 | x | -84* | x | x
CCC(Sc1ccc2nnc(-c3cccnc3)n2n1)C(=O)O (stereo not given) | 0% | x | 14µM* | 1%
Cc1[nH]cnc1-c1ccc(Cl)cc1 | x | 13 | x | x
COc1ccccc1C1c2ccc3ccccc3c2Oc2ncn(CCN(C)C)c(=N)c21 (stereo not given) | 0% | -79* | 2% | u
O=C(O)c1nn(-c2ccccc2)nc1-c1nn(-c2ccccc2)nc1C(=O)O | -1% | 3 | -1% | 10%
O=c1cc(-c2cccc(F)c2)[nH]c2ccccc12 | 0% | x | 2% | 21µM*
Cc1ccc(-c2n[nH]c3c2C(c2cccs2)N(c2ccc(Cl)cc2)C3=O)cc1 (stereo not given) | x | x | 0% | x
NC1(c2ccc(-c3nc4ccn5c(=O)[nH]nc5c4cc3-c3ccccc3)cc2)CCC1 | x | -62* | x | x
SMILES | B2AR arrestin | RXFP1 antagonist | RXFP1 agonist | BCR signal inh
O=C(/C=C/c1cccc2ccccc12)c1ccncc1 | 0% | -71* | 1% | u
CCOc1cc(-c2ccc(OC(=O)c3ccccc3F)cc2)cc(=O)c2c(C)oc(C)c12 | x | -97* | -2% | x
Oc1nc(Nc2ccc(F)cc2)sc1/C=C1\C=Nc2ccccc21 | 0% | -104* | 2% | u
O=C(CNC(=O)N1CC(=O)Nc2ccccc21)Nc1ccc(Cl)cc1 | 0% | -61* | 1% | -25%
Cc1ccc(-n2nnnc2C(Cl)c2nnnn2-c2ccc(C)cc2)cc1 | 0% | -63* | 0% | u
Cc1ccc(S(=O)(=O)/N=C(/Nc2ccc(F)cc2F)c2ccccc2)cc1 | 0% | -65* | 1% | 1%
CCO[C@H](Cc1ccc(OCCc2ccc(OS(C)(=O)=O)cc2)cc1)C(=O)O | x | -27 | x | x
O=C(Cn1[nH]c(=O)c2ccccc2c1=O)OCC(=O)c1ccc(Br)cc1 | 0% | -76* | 1% | -2%
Cc1ccc(S(=O)(=O)N2CCCc3cc(NS(=O)(=O)c4cc(F)ccc4F)ccc32)cc1 | x | -3 | 1% | x
Cc1ccc(N2CCN(S(=O)(=O)N3CCCCC3)CC2)c(C)c1 | 0% | -70* | 0% | 7%
COc1ccc(CNC(=O)c2ccc(Cn3c(=O)c4cccn4c4cccnc43)cc2)cc1OC | x | 0 | 0% | x
COc1ccccc1/C=C/C=N/n1c(-c2ccccc2)n[nH]c1=S | 0% | -5 | -2% | u
Cc1cccc[n+]1C1C(c2ccccc2)C(C#N)=C(C(=C=[N-])C#N)NC1(O)C1CC1 (stereo not given) | -1% | 21 | 15% | 21%
O=C(CCS(=O)(=O)c1ccccc1)N(CCCN1CCOCC1)c1nc2c(F)cccc2s1 | 0% | -74* | 1% | u
CCCCCC(=O)Nc1ccc(C(=O)CN2C(=O)NC3(CCCCCC3)C2=O)cc1 | 0% | -90* | 0% | 11%
Cc1csc2nc(COC(=O)c3ccc(NC(=O)c4ccccc4Br)cc3)cc(=O)n12 | x | -1 | 1% | x
CCOc1ccc2nc(NS(=O)(=O)Cc3ccccc3)sc2c1 | -1% | -11 | -1% | 7.3µM*
Cc1ccccc1OCCn1c(=S)[nH]c2c(N)ncnc21 | 0% | -2 | 0% | 1%
CCOC(=O)c1sc2ccccc2c1S(=O)(=O)Nc1cccc(C(F)(F)F)c1 | x | -2 | 0% | x
N#Cc1ccccc1NC(=O)CSC1=Nc2ccccc2C2CC=NN12 (stereo not given) | -1% | -9 | 8% | 20µM*
CCCc1cc(C(=O)N(C2CCCCC2)C2CCCCC2)no1 | 0% | -70* | 0% | 8%
CCOC(=O)c1cc2c(=O)n3ccccc3nc2n(Cc2ccco2)c1=NC(=O)c1cccc(F)c1 | x | x | 7% | x
CCOc1ccc(CNC(=O)C2CCN(S(=O)(=O)c3cn(C)cn3)CC2)cc1 | x | -1 | 4% | x
CS(=O)(=O)n1nc(-c2ccc(Cl)cc2)nc1N | 0% | -1 | 1% | u
CCc1ccc(-n2c(=O)c3ccc(C(=O)NCCc4ccccc4)cc3n(CC(N)=O)c2=O)cc1 | 0% | -8 | -1% | u
CC(=O)c1ccc(N2CCN(CC(O)COC(c3ccccc3)c3ccccc3)CC2)cc1 (stereo not given) | -1% | -79* | -3% | 12%
COc1cc(OC)c(NS(=O)(=O)c2c(C)nc3sc(C)cn3c2=O)cc1Cl | x | -15 | 1% | x
